Assay outcomes: PubChem, National Center for Advancing Translational Sciences (NCATS)
Shown is part of a subset that was picked to be rich in hits.
IL-1B inflam inh – inflammasome signaling inhibition, IL-1 beta readout; THP-1 LPS/ATP IL-1B secretion, AlphaLISA, 16 h; stronger effect = lower value; activity change, % at 57.5 µM; actives 4.7% (n = 360,000); in the data active means activity change below about -50%; inconclusive means mostly about -30% to -49%
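THP-1 cells pretreated 1 hr with compounds (up to 57.5 uM final), then stimulated with LPS (250 ng/mL final) plus ATP (1.25 mM final); secreted IL-1B measured by AlphaLISA after 16 hr, decreased signal indicating inhibition.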
HT1080 IDH1KD tx – HT-1080 IDH1 knockdown cell toxicity (counter line); HT-1080 IDH1 knockdown viability, ATP luminescence, 48 h; Potency, µM (titrated, usually from 46.1 µM), actives largely listed as cytotoxic; actives 2% (n = 360,000); AID 686971
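IDH1KD HT-1080 cells, 750/well, RPMI + 5% FBS; compound pinned after 2 h settling; 48 h, 37 °C; CellTiter-Glo luminescence; % activity normalised to DMSO and no-cell wells; curves fitted, classed by r2 and efficacy.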
DT40 TDP1 CPT – growth inhibition of DT40 Tdp1-/-;hTDP1 cells with camptothecin (screen for TDP1 inhibitors) | chicken DT40 Tdp1-/-;hTDP1 cells + 20 nM CPT, ATP luminescence, 48 h | Potency, µM (doses to about 46.2 µM), usual class: inhibitors | AID 686979 | actives 12% (n = 420,000); further: nearly all actives have a fitted effect of over 55% in size
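Chicken DT40 Tdp1-/- cells complemented with human TDP1, 400 cells/well, exposed to compounds plus 20 nM camptothecin for at least 48 h at 37 C; viability read as ATP content by CellTiter-Glo luminescence.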
DT40 TDP1 no CPT – qHTS for Inhibitors of human tyrosyl-DNA phosphodiesterase 1 (TDP1): qHTS in cells in absence of CPT. actives 15% (n = 420,000). DT40 Tdp1-/- hTDP1 cells, no CPT, ATP luminescence, 48 h. Potency, µM (doses to about 46.2 µM), hits mostly inhibitors; further: nearly all actives have a fitted effect of over 55% in size
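Growth of hTDP1-complemented DT40 Tdp1-knockout cells is measured by ATP luminescence after at least 48 hr compound exposure at 37 °C, with DMSO substituting for the 20 nM CPT used in the parallel screen.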
12-LOX inh – blocks human arachidonate 12S-lipoxygenase | Potency, µM (highest dose often 108 µM), usual class: inhibitors | actives 1.1% (n = 580,000) | purified 12hLO, xylenol orange hydroperoxide absorbance | AID 1671190
Target sequence (P18054 whole entry, looked up): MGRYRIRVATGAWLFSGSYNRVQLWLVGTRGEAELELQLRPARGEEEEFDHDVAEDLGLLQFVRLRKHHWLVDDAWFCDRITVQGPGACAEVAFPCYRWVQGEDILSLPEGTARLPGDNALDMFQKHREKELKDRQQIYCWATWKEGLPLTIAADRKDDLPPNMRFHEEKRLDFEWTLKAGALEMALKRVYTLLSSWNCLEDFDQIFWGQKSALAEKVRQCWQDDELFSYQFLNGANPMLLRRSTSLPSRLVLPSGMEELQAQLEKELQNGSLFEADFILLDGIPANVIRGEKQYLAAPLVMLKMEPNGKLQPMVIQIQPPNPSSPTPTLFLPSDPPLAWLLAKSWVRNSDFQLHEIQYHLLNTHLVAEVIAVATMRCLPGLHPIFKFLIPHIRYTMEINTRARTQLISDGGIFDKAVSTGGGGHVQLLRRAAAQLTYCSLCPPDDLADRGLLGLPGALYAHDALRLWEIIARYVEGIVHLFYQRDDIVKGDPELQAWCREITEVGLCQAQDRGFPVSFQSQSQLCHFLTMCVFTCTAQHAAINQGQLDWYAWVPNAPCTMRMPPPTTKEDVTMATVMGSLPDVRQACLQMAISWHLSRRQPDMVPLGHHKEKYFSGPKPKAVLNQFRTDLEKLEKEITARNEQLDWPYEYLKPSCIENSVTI
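Hydroperoxide product was detected by ferrous iron/xylenol orange as the 573 to 405 nm absorbance ratio. Arachidonic acid at 40 uM (final) was turned over for 30 min at room temperature by 150 nM human 12hLO, pH 7.0 Hepes buffer, after 15 min compound preincubation.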
HT1080-NT tox – kills 2HG-producing HT-1080-NT fibrosarcoma cells. HT-1080-NT fibrosarcoma viability, CellTiter-Glo ATP luminescence, 48 h. Potency, µM (top dose mostly 46.1 µM), actives largely listed as cytotoxic. actives 1.6% (n = 360,000). AID 686970;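 further: NT is the 2HG producing partner of a matched IDH1 knockdown line; nearly all actives have a fitted effect of over 55% in size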
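750 cells/well, RPMI + 5% FBS; 2 h settle, compound pin-transfer, 48 h at 37 degrees C. CellTiter-Glo 10 min RT, luminescence. Normalized to DMSO and media-only wells.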
A number is an active result; . = inactive; ? = inconclusive; / = no result given; [ ] = dose if it differs, or a comment. Unless noted, the call rests on the fitted dose curve; in most records, active means well fitted curve in the direction sought with a large enough effect; inconclusive means small, poorly fitted or top-dose-only effect, or another doubt; inactive means no such curve, though single readings can be large; an effect the other way counts as inactive or inconclusive.

SMILES	IL-1B inflam inh	HT1080 IDH1KD tx	DT40 TDP1 CPT	DT40 TDP1 no CPT	12-LOX inh	HT1080-NT tox
N#Cc1cccc(-c2ccc3n(c2=O)C[C@H]2C[C@@H]3CN(C(=O)CSCC(=O)O)C2)c1	/	/	/	/	.	/
CCCc1nnc(N2C[C@H]3COc4ccccc4C[C@@]3(C(=O)O)C2)s1	/	/	/	/	.	/
O=C1CC[C@]2(O)C3Cc4ccc(O)c5c4C2(CCN3CC2CC2)C1O5 (stereo partly drawn)	/	/	.	.	/	/
CCN(CC)C(=O)c1ccc(N2C(=O)CCS2(=O)=O)cc1Cl	/	/	/	/	.	/
COCCN1CCC(N2CCN(C(=O)Cc3ccc(F)cc3)CC2)C1=O (stereo not drawn)	/	/	/	/	.	/
CN(Cc1cccc(-c2ccncc2)c1)C(=O)Oc1ccc([N+](=O)[O-])cc1	.	?	21µM	16µM	/	?
Cn1nc(-c2ccco2)cc1[C@H]1CN2CC[C@H]1C[C@@H]2CNC(=O)c1cccs1	/	/	/	/	.	/
CCC(C)(C)n1nnnc1C(c1cccc(C#N)c1)N1CCN(c2cc(C)ccc2C)CC1 (stereo not drawn)	.	.	16µM	23µM	.	.
CC1OC(OC2C(O)CC(OC3C(O)CC(OC4CCC5(C)C(CCC6C5CCC5(C)C(C7=CC(=O)OC7)C(O)CC65O)C4)OC3C)OC2C)CC(O)C1O (stereo not drawn)	-99	0.58µM	1.5µM	0.82µM	.	1µM
O=C(Cc1ccccc1)Oc1ccc([N+](=O)[O-])cc1	.	.	.	.	.	.
CC(C)CCN1CC2(C1)C(=O)Nc1ccccc12	/	/	/	/	.[12.5 µM]	/
O=C(NC1CCCCC1)N1C[C@@H]2C[C@H](C1)c1ccc(C3CCCCC3)c(=O)n1C2	/	/	/	/	.	/
Cc1ccccc1NC(=O)CCl	-86	.	18µM	23µM	.	.
Cc1oc2cc(OCC(=O)N3CCN(CCO)CC3)ccc2c(=O)c1Oc1ccccc1	/	/	/	/	.	/
CCOC(=O)[C@]12Cc3c(cc(OC)c(OC)c3OC)[C@H]1N(C(C)C)C(=O)c1cc(OC)ccc12	-113.3	18.4µM	9.2µM	7.31µM	?	14.6µM
COc1cccc(NC(=O)c2ccc3c(=O)n4nc(Nc5ccccc5OC)sc4nc3c2)c1	/	/	5.8µM	4.6µM	.	/
COC(=O)c1ccc(NC(=O)c2cccn(Cc3ccccc3C)c2=O)cc1	/	/	.	.	.	/
CN(C)C(=O)Oc1ccc(OCc2nc3ccccc3[nH]2)cc1	.	6.5µM	9.2µM	10µM	.	7.3µM
Oc1ccc2c3c1O[C@H]1c4[nH]c5ccccc5c4C[C@@]4(O)C(C2)N(CC2CC2)CCC314 (stereo partly drawn)	/	/	?	?	.	/
CC1=C(C(=O)O)N2C(=O)C(NC(=O)CCCC(=O)O)C2SC1 (stereo not drawn)	.	.	.	.	28µM	.
Cc1ccc(Cn2c(SCc3ccc(C(=O)NC4CCCC4)cc3)nc3ccncc32)cc1	/	/	?	16µM	.	/
C=C[C@@H]1C[C@@]1(C)[C@@H](NP(=O)(c1ccccc1)c1ccccc1)c1ccccc1	.	.	?	15µM	.	.
O=C(NCc1cccnc1)c1cn(Cc2ccccc2)c2ccccc12	/	/	/	/	.	/
CC1OC(O[C@@H]2C(O)CC(O[C@@H]3C(O)C[C@@H](OC4CC[C@]5(C)[C@H](CC[C@H]6[C@@H]5CC[C@]5(C)C(C7=CC(=O)OC7)C(O)C[C@@]65O)C4)OC3C)OC2C)CC(O)C1O (stereo partly drawn)	/	/	.	.	/	/
CC(C)N1CCN(c2oc(C3CC3)nc2C#N)CC1	/	/	/	/	.	/
FC(F)(F)c1cccc(-n2nnnc2C2(N3CCCCC3)CCCCC2)c1	/	/	/	/	.	/
